{"source": "PubChem BioAssay (NCATS)", "note": "Results filed as inconclusive are left out. Where a call stands in place of a potency, no number is given. Active and inactive are the calls of the source. Calls come from the whole dose curve. Square brackets hold non-standard residues; d marks the D form. Peptide text beside a SMILES is read from it. Nle = CCCC[C@H](N)C(=O)O", "data": [{"assay": "Confirmatory qHTS for VERO E6 Cytotoxicity Assay: Counterscreen for SARS-CoV-2 CPE Assay (AID 1508605); note: nearly all actives have a fitted effect of over 60% in size; note: potency is the fitted concentration of half-maximal effect", "conditions": "cell viability luminescence; series mostly up to 20 µM", "values": [{"compound": "COc1ccc2c(c1)CN(C(=O)CCN1CCC(Cc3ccccc3)CC1)CCS2", "Potency": "inactive"}, {"compound": "NC(=O)c1cnc(N[C@@H]2CCCC[C@@H]2N)nc1Nc1cccc(-n2nccn2)c1", "Potency": "inactive"}, {"compound": "O=C(c1ccc(-c2ccc(Cl)cc2)o1)N(Cc1ccccn1)c1ccc(N2CCNCC2)cc1", "Potency": "11.2 µM (active)"}, {"compound": "O=C1NC(=O)c2cc(Nc3ccc(F)cc3)c(Nc3ccc(F)cc3)cc21", "Potency": "11.2 µM (active)"}, {"compound": "COc1ccc2sc(NC(c3ccc(OC(F)F)cc3)c3ccc4cccnc4c3O)nc2c1", "note": "(configuration not stated)", "Potency": "0.708 µM (active)"}, {"compound": "CCC(C)CNCC(=O)N1CCC2SC=CC2C1COc1cccc(C)c1", "note": "(configuration not stated)", "Potency": "inactive"}, {"compound": "CCN(CC)CCN(Cc1ccc(-c2ccc(C(F)(F)F)cc2)cc1)C(=O)Cn1c(SCc2ccc(F)cc2)nc(=O)c2c1CCC2", "Potency": "10 µM (active)"}, {"compound": "COc1cc2nc(N3CCCCC3)nc(NC3CCN(Cc4ccccc4)CC3)c2cc1OC", "Potency": "10 µM (active)"}, {"compound": "COc1ccc2c(c1)[C@]1(C[C@H]1c1ccc3c(/C=C/c4ccc(CN5C[C@@H](C)O[C@@H](C)C5)cc4)n[nH]c3c1)C(=O)N2", "Potency": "inactive"}, {"compound": "O[C@H]1[C@H]2c3cc4c(cc3CN3CCC(=C[C@@H]1O)[C@H]23)OCO4", "Potency": "3.16 µM (active)"}, {"compound": "C=CC(=O)N[C@H]1CCOC[C@H]1Nc1ncc2cc(-c3c(Cl)c(OC)cc(OC)c3Cl)ccc2n1", "Potency": "inactive"}, {"compound": "COC(=O)CC[C@@H](C)C1CCC2C3CCC4C[C@H](OC(C)=O)CCC4(C)C3C[C@H](O)C21C", "note": "(some centres not stated)", "Potency": "inactive"}]}, {"assay": "Confirmatory qHTS for activators (rescue) of SARS-CoV-2 Cytopathic Effect (CPE) (AID 1508606); note: nearly all actives have a fitted effect of over 70% in size; note: potency is the fitted concentration of half-maximal effect", "conditions": "Vero E6 SARS-CoV-2 CPE rescue, viability luminescence; series mostly up to 20 µM", "values": [{"compound": "COc1cc(-n2cnc3cc(-c4ccc(Cl)cc4)sc3c2=O)ccc1OCCN1CCCC1", "Potency": "3.55 µM (active)"}, {"compound": "CC1=CC2OC3CC(O)[C@@](C)(C34CO4)[C@@]2(C)C(O)C1=O", "note": "(some centres not stated)", "Potency": "inactive"}, {"compound": "CC1(C)CC[C@]23CO[C@@]4(CCC5[C@@]6(C)CC[C@H](O[C@@H]7OC[C@H](O[C@@H]8O[C@H](CO)[C@@H](O)[C@H](O)[C@H]8O[C@@H]8OC[C@@H](O)[C@H](O)[C@H]8O)[C@H](O)[C@H]7O[C@@H]7O[C@H](CO)[C@@H](O)[C@H](O)[C@H]7O)[C@@](C)(CO)C6CC[C@@]5(C)[C@]4(C)C[C@H]2O)[C@@H]3C1", "note": "(some centres not stated)", "Potency": "inactive"}, {"compound": "COc1cc(NC(=O)Nc2cccc(CNC(=O)O[C@H]3CCOC3)c2)ccc1-c1cnco1", "Potency": "inactive"}, {"compound": "CCN(CC)CC1CCN(c2ncc3ncnc(Nc4ccc(F)c(Cl)c4)c3n2)CC1", "Potency": "inactive"}, {"compound": "C[C@@H]1O[C@@H](O[C@@H]2[C@@H](O)[C@H](O[C@@H]3[C@@H](O)[C@@H](O)[C@H](O[C@H]4[C@H](OC(=O)[C@]56CCC(C)(C)C[C@H]5C5=CCC7[C@@]8(C)C[C@H](O)[C@H](O[C@@H]9O[C@@H](C)[C@H](O)[C@@H](O)[C@H]9O)[C@@](C)(CO)C8CC[C@@]7(C)[C@]5(C)C[C@H]6O)O[C@H](C)[C@H](O)[C@@H]4O)O[C@H]3C)OC[C@H]2O)[C@H](O)[C@H](O)[C@H]1O", "note": "(some centres not stated)", "Potency": "0.602 µM (active)"}, {"compound": "CC1OC2OC3C(OCC(O)C3O)OC(=O)C34CCC(C)(C)CC3C3=CCC5C6(C)CC(O)C(OC7OC(CO)C(O)C(O)C7OC7OCC(OC(=O)CC(C)(O)CC(=O)OC1C(OC1OCC(O)C(O)C1O)C2O)C(O)C7O)C(C)(CO)C6CCC5(C)C3(C)CC4O", "note": "(configuration not stated)", "Potency": "inactive"}, {"compound": "CCCC[C@@H](C=O)NC(=O)[C@H](CC(C)C)NC(=O)[C@H](CC(C)C)NC(C)=O", "note": "(Ac-Leu-Leu-[Nle]-aldehyde)", "Potency": "2 µM (active)"}, {"compound": "CC1CCN(C(c2ccc(F)cc2)c2ccc(C(C)C(=O)O)cc2-c2ccc(C(F)(F)F)cc2)CC1", "note": "(configuration not stated)", "Potency": "inactive"}, {"compound": "COc1ccc2c(c1)CN(C(=O)CCN1CCC(Cc3ccccc3)CC1)CCS2", "Potency": "4.92 µM (active)"}]}]}
